# In PubChem BioAssay (NCI):
# The panel holds about 83,000 compounds, 20% with a hit somewhere; the sample as a whole holds those more often.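 How to read the values: 0–100, growth inhibition (40 = 60% inhibited); 0, no net growth; -100 to 0, cell death (-40 = 40% of starting cells died; -100 = all dead).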 Unmarked numbers belong to inactive results. Calls of active or inactive are those of the source. How the source made its calls: active means growth percent below 10; inactive means the rest.
# How the values were obtained:
# Test in all cases: NCI-60 one-dose screen, 48 h (100 = growth as untreated, 0 = no growth, -100 = all killed)
# Details in all cases: 10 µM unless noted
# NCI-H23 lung = system: NCI-H23 lung
# NCI-H226 lung = system: NCI-H226 lung
# NCI-H322M lung = system: NCI-H322M lung
# HOP-62 NSCLC = system: HOP-62 NSCLC
# NCI-H460 lung = system: NCI-H460 lung
# HOP-92 NSCLC = system: HOP-92 NSCLC
# NCI-H522 lung = system: NCI-H522 lung
# A549/ATCC NSCLC = system: A549/ATCC NSCLC
# 786-0 renal = system: 786-0 renal
# COLO 205 colon = system: COLO 205 colon
# DU-145 prostate = system: DU-145 prostate
# K-562 leukemia = system: K-562 leukemia
# MALME-3M melanoma = system: MALME-3M melanoma
# MDA-MB-231 breast = system: MDA-MB-231 breast
# RXF 393 renal = system: RXF 393 renal
# SF-268 CNS = system: SF-268 CNS
# SF-295 CNS = system: SF-295 CNS
# SF-539 CNS = system: SF-539 CNS
# UACC-257 melanoma = system: UACC-257 melanoma
# M14 melanoma = system: M14 melanoma
SMILES,growth (NCI-H23 lung),growth (NCI-H226 lung),growth (NCI-H322M lung),growth (HOP-62 NSCLC),growth (NCI-H460 lung),growth (HOP-92 NSCLC),growth (NCI-H522 lung),growth (A549/ATCC NSCLC),growth (786-0 renal),growth (COLO 205 colon),growth (DU-145 prostate),growth (K-562 leukemia),growth (MALME-3M melanoma),growth (MDA-MB-231 breast),growth (RXF 393 renal),growth (SF-268 CNS),growth (SF-295 CNS),growth (SF-539 CNS),growth (UACC-257 melanoma),growth (M14 melanoma)
CN(C)c1ccc(/C=C/C(=O)c2ccc(Nc3nc(Nc4ccc(F)cc4)nc(Nc4ccc(Cl)cc4)n3)cc2)cc1,73.3%,89.3%,95.7%,78.3%,62.7%,51.3%,56.4%,53%,71.2%,64.2%,84.4%,23.7%,64.3%,80.1%,22.4%,84.1%,44.8%,82.2%,82.2%,54%
O=C1OCC2=C1C(c1cccc(F)c1)c1cc3c(cc1N2CCO)OCO3 (stereo not given),33.4%,67.6%,51.2%,32%,14.2%,34.6%,12.5%,43%,24.5%,7.08% (active),30.5%,9.79% (active),52.7%,49.9%,32.6%,38.7%,1.9% (active),2.82% (active),75.5%,12.6%
Cc1ccc(C)c2c1C(O)(C#Cc1ccccc1)c1ccccc1C2(O)C#Cc1ccccc1 (stereo not given),92.4%,89.9%,55.8%,75.1%,23.8%,3% (active),57.2%,47.5%,70.5%,48.4%,87%,22.2%,39.2%,77%,64.5%,56.5%,4.71% (active),56.8%,63%,58.9%
CCOC(=O)c1c(NC(=O)CSc2n[nH]c3nc4ccccc4n23)sc(CC)c1C,98.6%,86.7%,107%,108%,106%,63.6%,87%,102%,98.4%,114%,112%,117%,138%,90.3%,96.1%,108%,91%,111%,113%,116%
CC/C(Cc1ccccc1)=C(\c1ccc(OCCN2CCCCCC2)cc1)c1ccc(OC(=O)NCc2ccccc2)cc1,74.9%,90%,96.6%,82.8%,5.51% (active),56%,84.7%,64.4%,58.4%,-24.2% (active),83.2%,-11.8% (active),61.3%,74.4%,77.4%,77.3%,107%,79.7%,77.6%,56.3%
O=C(OC[C@@H]1CO1)c1cccc2c(=O)c3ccccc3[nH]c12,-58.5% (active),-24.6% (active),-13% (active),-26% (active),-21.8% (active),-25.5% (active),-49.9% (active),-20% (active),-8.54% (active),-37.3% (active),-20.8% (active),4.46% (active),-89.9% (active),-28.1% (active),-56.9% (active),-31.3% (active),-8.88% (active),-38.6% (active),-30.8% (active),-65.8% (active)
COc1ccc2cc(Cn3cc[n+](Cc4ccc5ccccc5c4)c3)ccc2c1,36%,49.2%,65.8%,49.8%,38.3%,-11.8% (active),-13.6% (active),57.1%,51%,-66.3% (active),52.2%,18.4%,24.3%,29.8%,4.94% (active),22.6%,67%,48.5%,-15.8% (active),17.5%
CN1CCN(Cc2ccc(NC(=O)c3cncc(C#Cc4cncc5ncccc45)c3)cc2C(F)(F)F)CC1,15%,12.7%,18%,10.4%,-47.3% (active),-34.9% (active),19.7%,17.7%,38.3%,-23% (active),34.4%,-8.35% (active),-14.4% (active),5.93% (active),8.21% (active),33.7%,32.9%,-31.8% (active),6.41% (active),-51.1% (active)
O=C(CCl)Nc1ccc2c(Nc3cc(O)ccc3Cl)ncnc2c1,-74% (active),-35% (active),5.63% (active),-63.5% (active),-54.8% (active),-85% (active),-65.8% (active),-56.9% (active),-89.8% (active),-51.9% (active),-89.1% (active),-36% (active),-86.4% (active),-84.5% (active),-88.6% (active),-56.1% (active),-77.1% (active),-94% (active),-11.5% (active),-77.1% (active)
Cc1nn(-c2ccccc2)c(/N=C/N(C)C)c1/C=C/C(=O)c1ccc(Cl)cc1,96.9%,98.3%,101%,93.2%,103%,78%,78.4%,108%,103%,110%,122%,59.6%,90.1%,77.2%,97.8%,118%,106%,101%,119%,94.7%
C#CC#CC#CC#CC#CC#CC#CC#CC[C@H]1OC[C@H](COC(=O)O[C@@H](C(=O)O[C@H]2C[C@@]3(O)[C@@H](OC(=O)c4ccccc4)[C@@H]4[C@]5(OC(C)=O)CO[C@@H]5C[C@H](O)[C@@]4(C)C(=O)[C@H](OC(C)=O)C(=C2C)C3(C)C)[C@@H](NC(=O)c2ccccc2)c2ccccc2)O1,45.8%,54.5%,53.6%,68.9%,18.8%,57.7%,63.5%,49.6%,83.5%,19.3%,45.3%,22.2%,56.7%,62.5%,43%,61.7%,44.6%,39.8%,70.9%,27.5%
COc1cc(/C=C2\C(=O)N(c3c(Cl)cccc3Cl)c3ccccc32)cc(OC)c1OCCCCCCn1c2ccccc2c(=O)c2ccccc21,103%,95.4%,95.7%,95.4%,110%,95.9%,87.3%,109%,95.5%,107%,104%,98.8%,106%,100%,106%,87.6%,99%,93.8%,111%,93.8%
CC(C)C[C@@H](C(=O)N[C@H](C(=O)OC1CCCC1)c1ccccc1)[C@H](O)C(=O)NO,55.6%,70.1%,69.2%,26.9%,92.4%,65.7%,41.1%,56%,67.8%,78.6%,68.3%,22.7%,38.3%,9.77% (active),7.55% (active),88.9%,60.8%,52.2%,36%,54.5%
COc1ccc(NC(=O)c2sc3nc4c(cc3c2N)CCCC4)cc1,28%,50.6%,53.1%,34.5%,18.7%,47.3%,-20.7% (active),30%,38.6%,14%,11.5%,6.99% (active),54.8%,49.2%,-4.44% (active),58.8%,8.64% (active),3.47% (active),53%,18.3%
CCC(CC)(N(CC(=O)O)CC(=O)O)C(CC)(CC)N(CC(=O)O)CC(=O)O,106%,106%,122%,103%,108%,95.6%,100%,91.3%,109%,113%,119%,101%,133%,110%,120%,114%,108%,109%,100%,106%
